IP6K1 inh: inhibitors of human IP6K1; AID 1645851; IP6K1 kinase, ADP-Glo luminescence, 2 h; active compounds read low; Q92551; actives 0.81% (n = 140,000); activity change, % (series mostly up to about 58 µM); in the data active = activity change below about -25%; also: % is scaled to controls: 0 for no effect and ±100 for the full control effect
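ADP-Glo luminescence measures ADP made by human IP6K1 during a 2 h RT reaction with ATP/IP6 (mix at 1.3 mM/130 uM); top library doses 57.5 and 19.1 uM final.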
KDM5B inh: inhibitors of human KDM5B histone demethylase | KDM5B demethylase, FDH-coupled NADH fluorescence (FDH is formaldehyde dehydrogenase) | Potency, µM (top dose mostly 57.7 µM), hits mostly inhibitors | AID 1347165 | Q9UGL1 | actives 2.6% (n = 220,000); active = well fitted inhibition curve with a large enough effect; inconclusive = small, poorly fitted or top-dose-only effect; inactive = no such curve, though single readings can be large or run the other way; also: potency is read from the fitted curve at half-maximal effect; 0% is about no effect; nearly all actives have a fitted effect of over 70% in size
Target sequence (Q9UGL1 whole entry, looked up): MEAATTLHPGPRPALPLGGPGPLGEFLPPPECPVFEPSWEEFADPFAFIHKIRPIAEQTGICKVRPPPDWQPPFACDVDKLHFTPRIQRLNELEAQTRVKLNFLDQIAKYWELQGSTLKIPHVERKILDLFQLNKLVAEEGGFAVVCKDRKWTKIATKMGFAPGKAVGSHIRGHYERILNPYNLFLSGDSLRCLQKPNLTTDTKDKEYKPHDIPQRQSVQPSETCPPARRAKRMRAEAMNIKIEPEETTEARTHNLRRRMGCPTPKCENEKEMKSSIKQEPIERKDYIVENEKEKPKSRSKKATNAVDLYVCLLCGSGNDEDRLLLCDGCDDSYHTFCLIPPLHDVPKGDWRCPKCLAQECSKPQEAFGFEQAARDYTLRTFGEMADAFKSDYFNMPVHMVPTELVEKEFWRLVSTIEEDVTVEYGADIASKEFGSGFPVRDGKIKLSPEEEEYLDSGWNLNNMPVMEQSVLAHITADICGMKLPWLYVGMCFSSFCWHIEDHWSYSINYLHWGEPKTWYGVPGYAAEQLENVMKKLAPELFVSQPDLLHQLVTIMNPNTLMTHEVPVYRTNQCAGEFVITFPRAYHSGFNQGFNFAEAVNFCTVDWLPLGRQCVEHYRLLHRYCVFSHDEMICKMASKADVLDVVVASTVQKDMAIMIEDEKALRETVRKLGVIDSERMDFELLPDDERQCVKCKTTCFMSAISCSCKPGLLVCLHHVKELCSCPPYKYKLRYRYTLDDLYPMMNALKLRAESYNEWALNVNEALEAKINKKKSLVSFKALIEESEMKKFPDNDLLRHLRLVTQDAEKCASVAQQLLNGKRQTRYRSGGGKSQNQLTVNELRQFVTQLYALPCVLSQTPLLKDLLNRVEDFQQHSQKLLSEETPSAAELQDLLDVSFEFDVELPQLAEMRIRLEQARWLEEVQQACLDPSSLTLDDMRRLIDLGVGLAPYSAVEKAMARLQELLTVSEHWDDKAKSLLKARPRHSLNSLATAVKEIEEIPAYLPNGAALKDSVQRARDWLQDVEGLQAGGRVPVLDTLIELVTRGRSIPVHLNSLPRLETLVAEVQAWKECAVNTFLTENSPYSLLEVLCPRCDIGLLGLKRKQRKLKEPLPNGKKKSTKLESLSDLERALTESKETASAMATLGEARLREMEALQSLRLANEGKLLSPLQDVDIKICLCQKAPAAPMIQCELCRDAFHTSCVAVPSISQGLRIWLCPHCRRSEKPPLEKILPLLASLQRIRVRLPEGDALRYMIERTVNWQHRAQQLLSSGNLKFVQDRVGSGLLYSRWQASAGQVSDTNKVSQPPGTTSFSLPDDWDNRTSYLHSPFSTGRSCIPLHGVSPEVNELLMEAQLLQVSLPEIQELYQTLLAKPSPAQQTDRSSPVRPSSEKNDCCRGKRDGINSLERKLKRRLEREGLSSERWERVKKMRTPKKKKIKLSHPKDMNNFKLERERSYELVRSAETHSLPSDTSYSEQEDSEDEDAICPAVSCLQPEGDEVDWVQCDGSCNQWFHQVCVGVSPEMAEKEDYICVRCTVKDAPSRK
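Coupled FDH/NAD⁺ fluorescence readout. KDM5BΔAP 200 nM final; compound titration, 10 min RT preincubation; substrate mix 12.5 µM H3K4me3, 25 µM 2-OG, 50 µM Fe(II), 100 µM ascorbate, 0.25 mM NAD⁺, 0.25 U/mL FDH; ΔRFU over 30 min.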
* hit, by the source's call; i = inactive; ? = inconclusive; / = no result given. Rows were chosen to be rich in hits. Some 2.7% of all compounds tested hit in one or more screens of this group.

SMILES | IP6K1 inh | KDM5B inh
O=C1CC(/C=C/c2ccccc2)Cc2nc(N3CCCCC3)ncc21 (stereo unspecified) | / | i
CCCCNC(=O)Cc1csc2nc(C)c(-c3cc(C)n(-c4cccc(Cl)c4)n3)c(=O)n12 | 23.0 | ?
Cc1cc(C)c2c(-n3cccc3)c(C(=O)NCCc3ccc(Cl)cc3)sc2n1 | -20.3 | i
C[C@@H]1C(=O)O[C@H]2[C@H]1CC[C@@]1(C)Cc3sc(NC(=O)c4ccc(N(C)C)cc4)nc3[C@@H](C)[C@H]21 | 22.0 | 28.2µM*
O=C(NCc1nnc2ccc(-c3ccc(Cl)cc3)nn12)c1cccc2[nH]ccc12 | 1.0 | i
O=C(CCc1ccccc1)NCc1nnc2ccc(-c3ccccc3)nn12 | 2.9 | 28.2µM*
CC(C)(C)c1ccc(CN(Cc2ccccc2)C(=S)Nc2ccc(Br)cc2)cc1 | / | i
N#Cc1ccsc1NC(=O)CSc1nnc(-c2ccccc2Cl)n1C1CCCC1 | / | i
COCc1nc2nccc(-c3ccc4c(c3)CC(C)O4)n2n1 (stereo unspecified) | -13.2 | 28.2µM*
COC(=O)[C@@H]1Cc2ncn(Cc3ccc(Cl)cc3)c2CN1S(=O)(=O)c1ccc(OC)cc1 | 25.9 | i
O=C1Cc2c(-c3ccc(N4CCOCC4)cc3)n[nH]c2CN1CCc1ccncc1 | -1.3 | 22.4µM*
COCCNC(=O)c1cc(-c2ccccc2F)cc2c1OCCN2Cc1cccnc1 | -14.8 | 31.6µM*
Cc1c(Br)cc(C(=O)O)cc1Br | / | i
CCN(C(=O)Cn1cccc1-c1nc(-c2ccccc2)no1)c1cccc(C)c1 | -3.1 | ?
NC(=O)NCc1ccc(C(=O)NNC(=O)c2c[nH]c3ccccc23)cc1 | / | i
COc1ccc(CCc2nc3nccc(-c4cccnc4)n3n2)cc1OC | -7.7 | i
CC1(C(=O)N2CCN(c3ccccn3)CC2)CCCCC(=O)N1 (stereo unspecified) | 5.0 | 17.8µM*
CC(C)(CC(=O)O)CC(=O)N1Cc2[nH]cnc2C[C@H]1c1nc(-c2ccc3ccccc3c2)no1 | 6.5 | i
CCCn1c(N2CCN(CC(N)=O)CC2)nc2c1c(=O)[nH]c(=O)n2C | / | i
O=C(O)CCn1ncc2cc(OCC3CCN(C(=O)Cc4ccccc4)CC3)ccc21 | -2.4 | i
Cc1nn(Cc2ccccc2Cl)c(C)c1NC(=O)NC1CCCC1 | / | i
Cc1cccc(N2CCN(C(=O)c3noc(-c4ccc[nH]c4=O)n3)CC2)c1C | 0.0 | 28.2µM*
CN1C[C@H](C(=O)N2CCN(c3ccccn3)CC2)C[C@H]1c1cccc(C(F)(F)F)c1 | 13.4 | 39.8µM*
COc1ccc(C)cc1NC(=O)N1CCN(C)C2(CCC(=O)N(C)CC2)C1 (stereo unspecified) | 33.9 | i
Cc1cccc(C)c1-c1nc(C(=O)N(C)C)n2ccccc12 | 30.4 | 39.8µM*
SMILES | IP6K1 inh | KDM5B inh
COc1ccc(-c2noc(-c3nc(C)no3)n2)cc1 | -4.7 | i
COc1ccc(Nc2ccnc(N3CCCC(C(=O)NCCc4ccc(F)cc4)C3)n2)cc1 (stereo unspecified) | 0.8 | /
Cn1ncc2c(C(=O)NCc3ccc(F)c(F)c3)cc(-c3cccc(F)c3)nc21 | 9.4 | /
O=C(NCCCN1CCCC1=O)c1cn2ccnc(-c3ccc(F)cc3)c2n1 | 19.2 | ?
COc1ccc(-c2cc(N3CCC(NC(=O)COc4ccccc4C)CC3)n[nH]2)cc1 | 17.5 | 15.8µM*
O=C1CC2CCCC(C1)N2C(=O)c1cccc2[nH]ccc12 | 15.3 | 35.5µM*
COc1ccc(-c2noc([C@@H]3Cc4nc[nH]c4CN3Cc3ccc(C)cc3)n2)cc1 | 4.7 | ?
COc1ccc(-c2cnc(NCc3ccccc3)c3c2CCO3)cc1 | 1.6 | ?
CC(C)(C)c1nc(C(=O)NCc2ccc(F)cc2)n2ccncc12 | -7.7 | 100µM*
O=C(c1cccnc1N1CC2CC(C1)[C@H]1CCCC(=O)N1C2)N1CC=C(c2ccccc2)CC1 (stereo partly specified) | 4.7 | 31.6µM*
Cc1nn(-c2ccccc2)c2c1C(C1CC1)N(C1CN(C(=O)c3ccccc3F)C1)C2=O (stereo unspecified) | 18.3 | /
CCCCCCCCSCCCCC(=O)O | / | i
COc1ccc(-c2cnc3[nH]cc(CC(=O)NCc4cnccn4)c3c2)cc1 | -17.5 | i
O=[S+]([O-])(CCC(F)(F)F)NC1CCN(Cc2cccc(-c3cccs3)c2)CC1 | 0.2 | /
C#CCOc1cccc(C2CC(=O)Nc3c2c(C)nn3-c2ncnc3nc[nH]c23)c1 (stereo unspecified) | / | i
CCN(Cc1ccncc1)C(=O)CCC[C@@H]1[C@H]2CCCN3CCC[C@@H](CN1Cc1cccnc1)[C@@H]23 | -1.6 | 28.2µM*
COc1ccccc1-c1cccc(C(=O)N2CCC[C@H]2C(=O)NCc2cccc(Cl)c2)c1 | -0.2 | /
CN(C)CCCNC(=O)c1ccc2c(c1)N(S(C)(=O)=O)CC2 | -3.6 | ?
CC(=O)NCCNC(=O)[C@@H]1Cc2cn(Cc3c(C)noc3C)c3cccc(c23)[C@H](CC(C)C)N1 | -4.5 | i
